Measurements: the supplement of paper PMC6555819

Tests used:
Test in all cases: PBM binding z-score (relative to random genomic background probes); higher = stronger binding; sequences stand for … in GC…GCGATTGACAGCGTAGAATGAAGG
[1] = system: FXR:RXRa (NR concentration 270 nM, RXRa partner concentration 90 nM)
Procedure, shortened: (§1)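 Each nuclear receptor dimer, without ligand, was incubated for 1 h on custom Agilent 4×180K protein-binding microarrays. Binding was detected with antibodies against each partner (one per run), and scanned fluorescence was regression-normalized. The binding z-scores are referenced to random human genomic background probes.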

[2] = system: LXRa:RXRa (NR concentration 270 nM, RXRa partner concentration 90 nM)
Procedure, shortened: as §1

[3] = system: LXRa homodimer (NR concentration 270 nM)
Procedure, shortened: as §1

[4] = system: LXRb:RXRa (NR concentration 270 nM, RXRa partner concentration 90 nM)
Procedure, shortened: as §1

[5] = system: LXRb homodimer (NR concentration 270 nM)
Procedure, shortened: as §1

[6] = system: PPARa:RXRa (NR concentration 270 nM, RXRa partner concentration 90 nM)
Procedure, shortened: as §1

[7] = system: PPARg:RXRa (NR concentration 180 nM, RXRa partner concentration 90 nM)
Procedure, shortened: as §1

[8] = system: PPARg:RXRa 270nM:90nM, anti-RXR (NR concentration 270 nM, RXRa partner concentration 90 nM)
Procedure, shortened: as §1

[9] = system: PPARg:RXRa 30nM:10nM, anti-RXR (NR concentration 30 nM, RXRa partner concentration 10 nM)
Procedure, shortened: as §1

[10] = system: PPARg:RXRa 90nM:30nM, anti-RXR (NR concentration 90 nM, RXRa partner concentration 30 nM)
Procedure, shortened: as §1

[11] = system: PPARg:RXRa DBDmut IVT, anti-RXR (DBD mutation: RXRa K156A/R161A, NR concentration 270 nM, RXRa partner concentration 90 nM)
Procedure, shortened: as §1

[12] = system: PPARg:RXRa IVT, anti-PPARg (NR concentration 270 nM, RXRa partner concentration 90 nM)
Procedure, shortened: as §1

[13] = system: PPARg DBDmut:RXRa IVT, anti-PPARg (DBD mutation: PPARg1 K132A/R137A, NR concentration 270 nM, RXRa partner concentration 90 nM)
Procedure, shortened: as §1

[14] = system: PPARg DBDmut IVT, anti-PPARg (DBD mutation: PPARg1 K132A/R137A, NR concentration 270 nM)
Procedure, shortened: as §1

[15] = system: PPARg homodimer (NR concentration 180 nM)
Procedure, shortened: as §1

[16] = system: PXR:RXRa (NR concentration 270 nM, RXRa partner concentration 90 nM)
Procedure, shortened: as §1

[17] = system: PXR homodimer (NR concentration 270 nM)
Procedure, shortened: as §1

[18] = system: RARa:RXR (NR concentration 270 nM, RXRa partner concentration 90 nM)
Procedure, shortened: as §1

[19] = system: RARa homodimer (NR concentration 270 nM)
Procedure, shortened: as §1

[20] = system: RARb:RXRa (NR concentration 270 nM, RXRa partner concentration 90 nM)
Procedure, shortened: as §1

Sequence	PBM binding z-score [1]	PBM binding z-score [2]	PBM binding z-score [3]	PBM binding z-score [4]	PBM binding z-score [5]	PBM binding z-score [6]	PBM binding z-score [7]	PBM binding z-score [8]	PBM binding z-score [9]	PBM binding z-score [10]	PBM binding z-score [11]	PBM binding z-score [12]	PBM binding z-score [13]	PBM binding z-score [14]	PBM binding z-score [15]	PBM binding z-score [16]	PBM binding z-score [17]	PBM binding z-score [18]	PBM binding z-score [19]	PBM binding z-score [20]
AGAACGTGGGCAATGAGTTGATAGCACGGGTGGC	-0.669	-0.786	-0.475	-1.07	-0.973	-0.601	0.723	-0.543	-0.342	-0.679	-0.374	-0.0857	-0.361	-0.494	-0.516	-0.399	-0.204	-0.5	-0.521	-0.261
TAGCCTAGGTCATTGCGCCAGTATAGTACGCATC	4.86	3.69	1.05	2.41	0.632	3.48	2.25	2.49	0.591	1.63	1.65	2.83	1.15	0.064	1.7	1.89	-0.0218	2.62	-0.455	3.7
CAAACTAGGTCAAGAGGTAAAAGTCCGCTTCCCG	4.11	3.15	0.451	2.2	0.356	5.2	8.8	7.58	5.87	7.82	8.5	8.39	6.02	5.32	3.74	1.92	0.28	3.43	0.988	4.19
ATATGTAGGCTATCGGGTCATTCAGTTTGCGCAT	1.71	1.58	0.22	1.95	0.313	3.69	4.12	3.83	1.92	3.21	5.77	5.5	1.43	1.46	1.08	2.87	6.85	2.54	0.357	1.72
TCATATAGGTAATATAGGTGAAAGTCGGCATCTA	0.703	1.07	0.157	0.856	0.102	2.92	3.31	3.65	4.1	3.94	5.06	5.68	1.83	1.71	1.03	0.599	-0.0145	1.09	0.799	0.469
CCTACTGGGCCAAAGGTCGTTGATTCCAATGCTC	1.29	1.46	-0.124	1.91	-0.505	5.3	11.1	9.69	9.46	10.5	5.47	5.6	0.111	-0.79	1.18	2.45	0.0615	3.09	-0.377	1.97
TCTTGTAGATCAATAGAGGGTAAGAAAGTGCGCT	0.692	0.902	-0.251	0.517	0.175	0.606	-0.216	1.19	2.61	2.29	1.96	0.858	0.311	0.811	0.572	0.854	-0.0819	0.841	0.388	0.184
ATCGAAAGGTCGACGAGGTGCGTATACACCGTTT	4.16	2.96	-0.0247	2.54	0.0651	4.07	2.24	2.73	0.695	1.53	0.356	1.41	0.639	-0.109	1.06	3.37	-0.325	2.45	-0.212	3.79
TCTCGGAGGACACGAAAGGTCAGAGCTCGACATC	3.13	3.71	3.02	2.84	-0.0794	3.45	1.37	2.8	2.54	2.41	1.62	1.53	0.174	-1.26	3.04	3.96	0.404	4.18	1.9	4.14
TATATAGGGTCAAAGGCCAGAGTACGAATGTCGA	7.32	6.1	2.48	5.05	2.01	6.35	8.65	7.34	5.8	7.54	3.56	5.37	1.12	1.69	2	4.21	0.472	5.56	0.52	4.49
CACGAAAGGTCGTGCTCAGGTGAGTATACCAAAC	5.58	4.3	0.166	3.44	0.848	4.88	3.14	3.97	1.14	2.72	1.16	1.86	0.523	0.745	1.9	3.35	0.154	4.28	-0.1	4.13
TCATATAGGTAATACAGCTGAAAGTCGGCATCTA	0.752	0.674	-0.0282	0.475	0.431	1.14	0.839	2.26	3.95	3.15	4.01	1.94	0.896	1.18	1.1	0.684	-0.0774	0.947	0.987	0.188
CCGACTGGGGGAAGGTTACCATAACGCACAGCCA	0.719	1.05	0.199	2.11	2.85	1.71	1.63	2.33	0.95	1.37	0.717	2.1	0.867	1.69	0.69	0.63	0.357	0.802	0.511	1
TCGCGGAGGACACGAAAGGTCAGAGCTCGACATC	2.61	3.72	2.77	3.12	-0.812	3.59	1.18	2.51	0.965	1.95	0.791	1.5	0.00207	-0.746	2.36	3.97	0.407	4.24	1.04	4.03
